Data as given in PubChem BioAssay (NCATS).
Where “and” joins values, the source holds several entries; their conditions need not be identical. Equal values may be shown once. Inconclusive results are not listed. Calls of active or inactive are those of the source. Unless noted, calls come from the whole dose curve; as a rule, active = well fitted curve in the direction sought with a large enough effect; inconclusive = small, poorly fitted or top-dose-only effect, or another doubt; inactive = no such curve, though single readings can be large; an effect the other way counts as inactive or inconclusive.

Legend:
[1] = biological target: Voltage-gated inwardly rectifying potassium channel KCNH2 (Homo sapiens) (UniProt Q12809); test: qHTS Assay for Small Molecule Inhibitors of the Human hERG Channel Activity (AID 588834);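 note: lower thallium flux fluorescence means stronger hERG block; nearly all actives have a fitted effect of over 50% in size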; note: potency is the fitted concentration of half-maximal effect
Summary of the method: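 Blockade is seen as reduced FluxOR thallium-flux fluorescence in U2OS cells expressing hERG from a BacMam construct, in Opti-MEM with 2% FCS. Concentration-response data fitted to the Hill equation for AC50.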

[2] = biological target: Luciferin 4-monooxygenase (Photinus pyralis) (UniProt P08659); test: Biochemical firefly luciferase enzyme assay for NPC (AID 624030);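 note: purified P. pyralis luciferase at 10 nM with luciferin and ATP substrate; series mostly up to about 59 µM; 0% = DMSO and -100% = full luciferase inhibition by PTC124 control; nearly all actives have a fitted effect of over 70% in size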
Summary of the method: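 Purified P. pyralis luciferase at 10 nM in 50 mM Tris Acetate (final), luminescence read within 5 minutes of enzyme addition to compounds. Activity normalised to PTC124 versus DMSO; concentration-response curves classed by r2, magnitude and activity.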

[3] = S16 Schwann cell viability assay (CellTiter-Glo assay) (AID 624031);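 note: cellular ATP luminescence as a viability measure; series mostly up to about 58 µM; plate controls were DMSO-treated cells for no effect and cell-free wells for full effect; nearly all actives have a fitted effect of over 70% in size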
Summary of the method: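 Untransfected S16 rat Schwann cells; compound 24 h, 37 °C/5% CO2; CellTiter-Glo ATP luminescence. % activity vs no-cell wells and DMSO controls (0%); concentration-effect curves classed by r2, response magnitude, activity.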

[4] = S16 Schwann cell PMP22 intronic element firefly luciferase assay (AID 624032); note: nearly all actives have a fitted effect of over 30% in size; note: potency is the fitted concentration of half-maximal effect
Summary of the method: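 Rat S16 Schwann cells stably carrying firefly luciferase driven by a PMP22 intronic element, in 10% FBS, treated 24 h at 37 C. ONE-Glo luminescence normalized to PTC124 control and DMSO (0%); curves classed by r2, magnitude and activity.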

[5] = qHTS of Trypanosoma Brucei Inhibitors: LOPAC Validation (AID 624147); note: 0% is about no effect
Summary of the method: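 Luminescence from Kinase-Glo Plus, added after a 45-minute room-temperature reaction, served as the end-point read-out. The enzyme and substrate were preincubated with compound before ADP (130 uM final) initiated turnover. Concentration-effect curves came from normalized qHTS data.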

[6] = biological target: Glucagon-like peptide 1 receptor (Homo sapiens) (UniProt P43220); test: qHTS of GLP-1 Receptor Agonists: LOPAC Validation (AID 624148);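 note: 0% is about no effect; higher luminescence signal means agonism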
Summary of the method: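 HEK293 cells stably co-expressing GLP-1R and a cAMP-responsive luciferase reporter, plated 12 hours before compound, then incubated 4-6 hr at 37 deg C. Luminescence read 12 min after detection reagent.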

[7] = qHTS of Nrf2 Activators: LOPAC Validation (AID 624149); note: 0% is about no effect
Summary of the method: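 AREc32_Fluc cells, 1000/well in OPTI-MEM with 5% FBS, grown overnight, then exposed to compounds for 24 hr at 37 deg C, 5% CO2. ARE-driven firefly luciferase read by Steady-Glo luminescence after 30 min at RT.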

[8] = HTS Assay for Allosteric Antagonists of the Human D2 Dopamine Receptor: Hit Validation in HTRF (AID 624455);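 note: stable D1 dopamine receptor cell line scored for blocking the D1 response; % is set by controls: 0 for no effect and ±100 for the full control effect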
Summary of the method: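 Hit validation in cells stably expressing the D1 dopamine receptor, run in HTRF format. Compounds were tested for their ability to inhibit the D1-mediated response.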

[9] = S16 Schwann cell PMP22 intronic element beta-lactamase assay (AID 624044; calls by dose curve;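 note: 0% = DMSO and -100% = potassium clavulanate positive control; nearly all actives have a fitted effect of over 15% in size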)
Summary of the method: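 Rat S16 Schwann cells with beta-Lac driven by a PMP22 intronic element, compound-treated 24 h at 37 °C. LiveBLAzer FRET B/G read: 460 nm normalized to potassium clavulanate vs DMSO; 535 nm FRET as viability; concentration-effect curves classified.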

[10] = qHTS assay for small molecule agonists of the antioxidant response element (ARE) signaling pathway (AID 651741; active = well fitted activation curve with a large enough effect in the signal ratio; the % refers to the signal ratio; note: potency is the fitted concentration of half-maximal effect; for activation: % of control where 0% means no effect)
Summary of the method: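 CellSensor ARE-bla HepG2 cells (2,000/well) carrying ARE-driven beta-lactamase, exposed 16 h at 37 C. LiveBLAzer B/G FRET substrate added for 2 h at room temperature; fluorescence intensity read.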

[11] = qHTS assay for small molecule activators of the p53 signaling pathway (AID 651743; active = well fitted activation curve with a large enough effect in the signal ratio, not every such curve was filed as active; the % refers to the signal ratio; note: series mostly up to about 92 µM; % of control where 0% means no effect); conditions: HCT-116 p53RE-bla, beta-lactamase FRET ratio, 16 h; hits give high values
Summary of the method: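 p53RE-bla HCT-116 cells carrying a beta-lactamase reporter under p53 response elements were exposed to compounds for 16 hours at 37 C. Reporter activity read as fluorescence after 2 hours at room temperature with LiveBLAzer B/G FRET substrate.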

[12] = qHTS assay for small molecule activators of the nuclear factor-kappa B (NF-kB) signaling pathway (AID 651749; active = well fitted activation curve with a large enough effect in the signal ratio; the % refers to the signal ratio; note: series mostly up to about 77 µM; % of control where 0% means no effect); conditions: NF-kB-bla ME-180 cells, beta-lactamase FRET ratio, 16 h; activation: hits give high values
Summary of the method: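 NF-kB-bla ME-180 cells carrying a beta-lactamase reporter under an NF-kB response element, 2,000 cells/well, exposed to compound for 16 hr at 37C; FRET-based beta-lactamase fluorescence read-out of pathway activation.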

[13] = biological target: Glutaminase kidney isoform, mitochondrial (Homo sapiens) (UniProt O94925); test: qHTS for Inhibitors of Glutaminase (GLS): LOPAC Validation (AID 624146);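 note: glutamate product detected by oxidase and peroxidase coupled Amplex red fluorescence gain; series mostly up to about 46 µM; % is set by controls: 0 for no effect and ±100 for the full control effect; nearly all actives have a fitted effect of over 60% in size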
Summary of the method: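 Two-point fluorescence kinetic (t0, 30 min RT) for hKGA; glutamate detected via glutamate oxidase–HRP–Amplex Red. Substrate: 1 mM L-glutamine solution; buffer 45 mM KH2PO4, pH 8.2.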

Luciferin 4-monooxygenase (Photinus pyralis), sequence (P08659 whole entry, looked up): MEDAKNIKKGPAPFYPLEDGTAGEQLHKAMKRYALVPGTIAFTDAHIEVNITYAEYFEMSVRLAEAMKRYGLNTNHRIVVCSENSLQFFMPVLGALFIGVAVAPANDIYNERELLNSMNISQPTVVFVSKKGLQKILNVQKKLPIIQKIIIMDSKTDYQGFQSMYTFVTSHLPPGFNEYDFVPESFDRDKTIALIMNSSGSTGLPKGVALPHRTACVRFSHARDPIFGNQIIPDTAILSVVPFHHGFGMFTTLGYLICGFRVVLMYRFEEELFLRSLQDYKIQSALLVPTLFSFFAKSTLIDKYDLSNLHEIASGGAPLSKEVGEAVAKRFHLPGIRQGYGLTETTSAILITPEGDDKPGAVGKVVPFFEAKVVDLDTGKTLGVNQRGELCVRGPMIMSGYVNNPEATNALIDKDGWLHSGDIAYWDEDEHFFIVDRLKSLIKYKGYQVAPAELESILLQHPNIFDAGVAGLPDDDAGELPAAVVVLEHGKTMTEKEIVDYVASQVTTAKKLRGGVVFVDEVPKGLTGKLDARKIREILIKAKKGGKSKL
Glucagon-like peptide 1 receptor (Homo sapiens), sequence (P43220 whole entry, looked up): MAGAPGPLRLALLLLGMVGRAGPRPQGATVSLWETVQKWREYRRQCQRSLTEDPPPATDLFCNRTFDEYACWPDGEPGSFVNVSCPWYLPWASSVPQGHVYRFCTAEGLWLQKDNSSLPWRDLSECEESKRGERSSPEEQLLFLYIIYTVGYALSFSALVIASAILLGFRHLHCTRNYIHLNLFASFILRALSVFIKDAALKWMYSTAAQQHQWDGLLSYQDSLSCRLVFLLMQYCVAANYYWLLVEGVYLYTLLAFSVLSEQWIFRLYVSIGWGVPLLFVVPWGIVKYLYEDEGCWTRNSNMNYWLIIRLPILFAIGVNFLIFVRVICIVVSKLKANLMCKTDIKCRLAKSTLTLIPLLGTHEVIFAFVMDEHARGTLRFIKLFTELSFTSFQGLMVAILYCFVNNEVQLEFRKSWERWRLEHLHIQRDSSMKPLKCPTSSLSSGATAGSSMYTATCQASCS
Voltage-gated inwardly rectifying potassium channel KCNH2 (Homo sapiens), sequence (Q12809 whole entry, looked up): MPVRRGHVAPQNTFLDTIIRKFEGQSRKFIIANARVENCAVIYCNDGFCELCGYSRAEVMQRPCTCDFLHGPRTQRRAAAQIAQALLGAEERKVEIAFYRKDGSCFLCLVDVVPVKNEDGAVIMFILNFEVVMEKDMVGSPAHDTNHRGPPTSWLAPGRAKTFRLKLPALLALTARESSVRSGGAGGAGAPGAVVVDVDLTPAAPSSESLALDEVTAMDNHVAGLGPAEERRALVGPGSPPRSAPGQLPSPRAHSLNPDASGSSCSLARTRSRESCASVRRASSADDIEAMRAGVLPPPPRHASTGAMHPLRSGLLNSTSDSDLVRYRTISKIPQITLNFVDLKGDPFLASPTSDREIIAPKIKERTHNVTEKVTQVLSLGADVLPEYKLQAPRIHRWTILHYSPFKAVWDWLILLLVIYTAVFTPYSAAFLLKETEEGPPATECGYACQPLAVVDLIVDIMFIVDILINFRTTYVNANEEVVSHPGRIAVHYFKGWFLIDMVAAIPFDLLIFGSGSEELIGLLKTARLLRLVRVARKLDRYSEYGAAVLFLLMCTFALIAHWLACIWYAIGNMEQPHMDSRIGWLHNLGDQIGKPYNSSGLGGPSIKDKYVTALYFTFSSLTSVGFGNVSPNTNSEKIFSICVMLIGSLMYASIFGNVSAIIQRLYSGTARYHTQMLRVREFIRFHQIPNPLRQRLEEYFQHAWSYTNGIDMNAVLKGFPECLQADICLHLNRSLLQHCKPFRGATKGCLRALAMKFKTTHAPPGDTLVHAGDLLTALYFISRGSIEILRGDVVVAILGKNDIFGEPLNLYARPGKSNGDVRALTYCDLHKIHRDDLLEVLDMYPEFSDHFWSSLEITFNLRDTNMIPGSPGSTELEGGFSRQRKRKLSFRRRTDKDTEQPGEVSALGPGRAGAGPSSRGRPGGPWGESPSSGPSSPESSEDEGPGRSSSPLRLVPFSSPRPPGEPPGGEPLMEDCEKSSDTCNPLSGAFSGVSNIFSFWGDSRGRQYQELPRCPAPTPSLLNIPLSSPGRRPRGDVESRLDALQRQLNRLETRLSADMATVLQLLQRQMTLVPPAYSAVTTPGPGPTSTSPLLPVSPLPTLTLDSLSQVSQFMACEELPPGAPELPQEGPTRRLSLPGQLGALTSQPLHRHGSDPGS
Glutaminase kidney isoform, mitochondrial (Homo sapiens), sequence (O94925 whole entry, looked up, canonical isoform): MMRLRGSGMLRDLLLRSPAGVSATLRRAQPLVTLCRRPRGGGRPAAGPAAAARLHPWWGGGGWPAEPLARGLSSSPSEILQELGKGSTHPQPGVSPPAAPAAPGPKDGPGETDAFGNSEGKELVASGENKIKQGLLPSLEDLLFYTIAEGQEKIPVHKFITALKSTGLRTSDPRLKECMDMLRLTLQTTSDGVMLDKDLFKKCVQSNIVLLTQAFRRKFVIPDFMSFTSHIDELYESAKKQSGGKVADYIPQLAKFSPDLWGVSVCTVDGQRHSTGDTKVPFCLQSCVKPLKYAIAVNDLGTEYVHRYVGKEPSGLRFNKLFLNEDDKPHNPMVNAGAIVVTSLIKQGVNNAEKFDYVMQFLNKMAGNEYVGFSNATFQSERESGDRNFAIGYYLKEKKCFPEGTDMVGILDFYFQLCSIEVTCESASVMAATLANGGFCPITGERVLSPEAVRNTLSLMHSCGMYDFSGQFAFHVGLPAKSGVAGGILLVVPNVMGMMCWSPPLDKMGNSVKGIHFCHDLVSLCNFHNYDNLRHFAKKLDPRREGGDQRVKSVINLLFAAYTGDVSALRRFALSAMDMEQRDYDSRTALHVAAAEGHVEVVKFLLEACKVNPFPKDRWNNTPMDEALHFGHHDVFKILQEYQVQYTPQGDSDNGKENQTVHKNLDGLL

Cc1cccc(C)c1NC(=O)CN(CC(=O)O)CC(=O)O
inactive: Potency [1] | Potency [2] | Potency [3] | Potency [4]

CC1=C(CC(=O)O)c2cc(F)ccc2/C1=C\c1ccc(S(C)=O)cc1 (stereo not drawn)
inactive: Potency [1] | Potency [2] | Potency [3] | Potency [4] | outcome [5] | outcome [6] | outcome [7] | outcome [8]

C[C@H](N)[C@H](O)c1cccc(O)c1
inactive: Potency [1] | Potency [2] | Potency [4] | Potency [9]

CC12CCC(CC1)C(C)(C)O2
inactive: Potency [1] | Potency [2] | Potency [3] | Potency [4] | Potency [10] | activation [11] -1.89%

Cc1c(O)cccc1C(=O)N[C@@H](CSc1ccccc1)[C@H](O)CN1C[C@H]2CCCC[C@H]2C[C@H]1C(=O)NC(C)(C)C
inactive: Potency [1] | Potency [2] | Potency [3] | activation [11] 10.5% | activation [12] 4.91%
active: Potency [4] 8.09 µM | Potency [10] 26.6 µM

NCCNCCNCCNCCN
inactive: Potency [1] | Potency [2] | Potency [3] | Potency [4] | Potency [10] | activation [12] -1.8% and -0.273%

CC1(C)OC(=O)NC1=O
inactive: Potency [1] | Potency [2] | Potency [4]

C[C@]12C[C@H](O)[C@H]3[C@@H](CCC4=CC(=O)CC[C@@]43C)[C@@H]1CC[C@@H]2C(=O)CO
inactive: Potency [1] | Potency [2] | Potency [3] | Potency [4] | Potency [13] | outcome [5] | outcome [6] | outcome [8] | Potency [10] | activation [11] -3.81% and -1.82% | activation [12] -1.35% and 0.404%

CCCCCCCCCCCCCCCCCCOCC(O)CO (stereo not drawn)
inactive: Potency [1] | Potency [3]

C#CCN(C)Cc1ccccc1
inactive: Potency [1] | Potency [2] | Potency [3] | Potency [4] | Potency [13] | outcome [5] | outcome [6] | outcome [7] | outcome [8]

Cc1cccc(Nc2cc(Cl)nc(SCC(=O)O)n2)c1C
inactive: Potency [1] | Potency [2] | Potency [3] | Potency [4] | Potency [10] | activation [11] 4.88% | activation [12] 3.82%

CCOC(=O)c1ccc(O)cc1
inactive: Potency [1] | Potency [2] | Potency [3] | Potency [4] | Potency [9] | activation [11] -7.13%

CCCn1cnc2c1c(=O)n(CCCCC(C)=O)c(=O)n2C
inactive: Potency [1] | Potency [2] | Potency [3] | Potency [13] | outcome [5] | outcome [6] | outcome [8]

O=S(=O)(O)NC1CCCCC1
inactive: Potency [1] | Potency [2] | Potency [3] | Potency [4] | activation [12] -0.941%

CC(=O)OCC(=O)[C@@]1(O)CC[C@H]2[C@@H]3CCC4=CC(=O)CC[C@]4(C)[C@H]3C(=O)C[C@@]21C
inactive: Potency [1] | Potency [2] | Potency [13] | outcome [5] | outcome [6] | outcome [8]

COc1ccccc1O
inactive: Potency [1] | Potency [2] | Potency [3] | Potency [4] | Potency [10] | activation [11] -3.15% and 0.213% and 1.06% | activation [12] -1.13% and -0.291% and -0.304%

CCCCC(CC)COC(=O)c1ccccc1O (stereo not drawn)
inactive: Potency [1] | Potency [2] | Potency [3] | activation [11] 0.46% | activation [12] -1.39%

CC1=C(CC(=O)O)c2cc(F)ccc2/C1=C\c1ccc(S(C)(=O)=O)cc1
inactive: Potency [1] | Potency [2] | Potency [13] | outcome [5] | outcome [6] | outcome [8]

Nc1ccc(S(=O)(=O)Nc2ccccc2)cc1
inactive: Potency [1] | Potency [2] | Potency [4] | Potency [9]

O=C1NS(=O)(=O)c2ccccc21
inactive: Potency [1] | Potency [3] | Potency [4]

Cc1cc(CC(=O)O)n(C)c1C(=O)c1ccc(Cl)cc1
inactive: Potency [1] | Potency [2] | Potency [3] | Potency [4] | activation [11] -3.75%

CCC(=O)c1ccc(O)cc1
inactive: Potency [1] | Potency [3]

CN1CCN(C2Cc3ccccc3Sc3ccc(Cl)cc32)CC1 (stereo not drawn)
inactive: Potency [2] | Potency [9] | Potency [13] | outcome [5] | outcome [6] | outcome [7] | outcome [8]
active: Potency [1] 1.12 µM

CC(O)CN(CCN(CC(C)O)CC(C)O)CC(C)O (stereo not drawn)
inactive: Potency [1] | Potency [2] | Potency [3] | Potency [4] | activation [11] -6.2% | activation [12] -0.0736%

O=S(=O)(O)c1cc(I)c(O)c2ncccc12
inactive: Potency [1] | Potency [3] | Potency [4]

CN1CCC[C@@H]1Cc1c[nH]c2ccc(CCS(=O)(=O)c3ccccc3)cc12
inactive: Potency [2] | Potency [4]
active: Potency [1] 12.6 µM

C[C@](N)(Cc1ccc(O)cc1)C(=O)O
inactive: Potency [1] | Potency [2] | Potency [3] | Potency [4] | Potency [13] | outcome [5] | outcome [6] | outcome [8]

O=C1O[C@H]([C@@H](O)CO)C(O)=C1O
inactive: Potency [1] | Potency [2] | Potency [3] | Potency [4] | activation [11] -0.0449% and -0.779%
active: Potency [10] 61.1 µM

COCCOC(=O)C1=C(C)NC(C)=C(C(=O)OC/C=C/c2ccccc2)C1c1cccc([N+](=O)[O-])c1 (stereo not drawn)
active: Potency [4] 7.21 µM
inactive: Potency [1] | Potency [2] | Potency [9] | Potency [13] | outcome [5] | outcome [6] | outcome [7] | outcome [8]
